This is part of a sample that, as a whole, favours compounds with a hit. Of some 83,000 tested, about 20% had one in any assay.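 Testing used 96-well plates and a 48-hour single-concentration exposure. Example: -40 means 40% of the starting cells died.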 Unmarked numbers belong to inactive results. The source made the active and inactive calls. The calls were made as follows: active = growth percent below 10; inactive = the rest.
Tests used:
Assay in all cases: NCI-60 one-dose screen, 48 h (100 = growth as untreated, 0 = no growth, -100 = all killed)
Details in all cases: 10 µM
[1] = system: NCI-H23 lung
[2] = system: NCI-H226 lung
[3] = system: HOP-62 NSCLC
[4] = system: NCI-H460 lung
[5] = system: HOP-92 NSCLC
[6] = system: NCI-H522 lung
[7] = system: A549/ATCC NSCLC
[8] = system: DU-145 prostate
[9] = system: K-562 leukemia
[10] = system: MALME-3M melanoma
[11] = system: MDA-MB-231 breast
[12] = system: RXF 393 renal
[13] = system: SF-268 CNS
[14] = system: SF-295 CNS
[15] = system: SF-539 CNS
[16] = system: UACC-257 melanoma
[17] = system: M14 melanoma
[18] = system: 786-0 renal
[19] = system: COLO 205 colon

| Compound | growth [1] | growth [2] | growth [3] | growth [4] | growth [5] | growth [6] | growth [7] | growth [8] | growth [9] | growth [10] | growth [11] | growth [12] | growth [13] | growth [14] | growth [15] | growth [16] | growth [17] | growth [18] | growth [19] |
| --- | --- | --- | --- | --- | --- | --- | --- | --- | --- | --- | --- | --- | --- | --- | --- | --- | --- | --- | --- |
| CC(=O)Nc1ccc(CC[C@H]2CCC/C=C/[C@@H]3C[C@H](O)C[C@H]3[C@H](O)/C=C/C(=O)O2)cc1 | -19% (active) | 10.1% | 15.7% | 13.3% | -15% (active) | -39.3% (active) | 11.9% | 22.9% | 15.3% | -7.38% (active) | -88.4% (active) | -32.1% (active) | 13.8% | 16.9% | 25.3% | -3.78% (active) | 9.87% (active) | – | – |
| Oc1cccc(-c2nc3sccn3c2-c2ccncn2)c1 | 92.1% | 94.4% | 103% | 97.8% | 82.6% | 98.9% | – | 106% | 90% | -8.47% (active) | 81.4% | 67.3% | 106% | 101% | 98.8% | 31% | 19.4% | 95.7% | 32.1% |
| CN1CCN(CCCn2c(=O)c3sc4ncccc4c3n3nnc(-c4ccccc4)c23)CC1 | 77.3% | 108% | 21.7% | -77.1% (active) | 48.9% | -83.9% (active) | 12% | 31.5% | -32.5% (active) | – | -45.5% (active) | -68.3% (active) | -10.8% (active) | -76.1% (active) | -90.5% (active) | -88.8% (active) | -82.7% (active) | 5.36% (active) | -96.5% (active) |
| Clc1ccc(Cc2ccncc2)cc1 | 105% | 109% | 107% | 113% | 85.6% | 82% | 106% | 114% | 111% | – | 99.5% | 110% | 96.2% | 112% | – | 104% | 109% | 97.3% | 109% |
| COc1cc(OC)c2c(=O)c(O)c(-c3ccccc3)oc2c1 | 79.8% | 69.3% | 67.7% | 53.5% | 52% | 72.5% | 77.3% | 70.7% | 70.6% | 101% | 67.9% | 67.6% | 66.4% | 98.3% | 79.7% | 84.2% | 73.2% | 70.8% | – |
| COc1ccc2c(c1)OC(N)=C(C#N)C2c1cc(OC)c(OC)c(OC)c1 (stereo not drawn) | 16.3% | 54.2% | 38.9% | 1.65% (active) | -0.922% (active) | -27.9% (active) | 16.2% | -19.5% (active) | 7.08% (active) | 26.9% | 4.49% (active) | 38.7% | 22.8% | 4.98% (active) | 4.42% (active) | 68.2% | 5.11% (active) | 15.2% | – |
| CC(=O)OC1CC2C(C)(C)CCC[C@]2(C)C2=C1C(O)=C(C(C)C)C(=O)C2=O (stereo partly drawn) | 9.91% (active) | -71.1% (active) | -40.3% (active) | -39.8% (active) | -79.2% (active) | 58.6% | 6.64% (active) | -62.7% (active) | – | – | -17.8% (active) | -59.8% (active) | 15.7% | -53.1% (active) | -7.95% (active) | -12% (active) | -43% (active) | -3.43% (active) | -38.5% (active) |
| CCOC(=O)c1cc(C(=O)c2ccc(F)cc2F)n2ccccc12 | 101% | 88.2% | 88.6% | 97.5% | 47.1% | 70.1% | 86% | 105% | 85.9% | 120% | 79.9% | 99.3% | 85.7% | 94.7% | 95.2% | 93.4% | – | 90.6% | – |
| O=C1c2ccccc2C(=O)c2c1ccc(C(Br)Br)c2Cl | 8.26% (active) | 80.4% | 96% | 78% | 42.7% | -72.9% (active) | – | 33.1% | -28.9% (active) | -70.9% (active) | -41.9% (active) | 36.2% | -19.1% (active) | 90.5% | 69.9% | 100% | 10.7% | -78.9% (active) | -33.4% (active) |
| Nc1nc(N)c(N)c(Nc2ccc(CCO)cc2)n1 | 98.3% | 96.2% | 95.6% | 108% | 118% | 91.9% | 102% | 102% | – | – | 95.3% | 109% | 103% | 105% | 111% | 103% | 97.2% | 109% | 95.5% |
| CCN(CC)CCOc1cccc2c1C(=O)c1cccc(OCCN(CC)CC)c1C2=O | 42.2% | 36.6% | 37% | 13.9% | 36.5% | 42.8% | 17.5% | 27.1% | 27.9% | 52% | 42.4% | 42.4% | 40.8% | 32.5% | 37.3% | 70.7% | – | 38.6% | – |
| CCN(CC)CCCC(C)N=C(C1=C(C(=NC(C)CCCN(CC)CC)c2cccc(OC)c2)C(=O)NC1=O)c1cccc(OC)c1 (stereo not drawn) | -18.4% (active) | -43.4% (active) | -57.5% (active) | -47.1% (active) | -66.1% (active) | -64.5% (active) | -81.7% (active) | -5.08% (active) | -44.2% (active) | – | – | -64.8% (active) | -29.5% (active) | -53.5% (active) | -85.3% (active) | -95.2% (active) | -77.5% (active) | -8.78% (active) | -89.9% (active) |
| COc1ccc2c(c1)CC=C1[C@@H]2CC[C@]2(C)C(=O)/C(=N/O)C[C@@H]12 | 102% | 87.6% | 88.5% | 101% | 96.5% | 102% | 99.4% | 96.6% | – | – | 86.9% | 64% | 76.4% | 74.9% | 98.7% | 118% | 94.3% | 90.3% | 103% |
| O=C1c2ccccc2C(=O)c2c1ccc1c(=O)n(-c3ccccc3C(F)(F)F)nnc21 | 3.9% (active) | 35.9% | 23.8% | 5.82% (active) | 37.1% | 16.7% | – | 47.7% | 15.2% | -51.3% (active) | 3.26% (active) | 28.9% | 43.2% | 52.5% | -27.2% (active) | -23.6% (active) | 5.14% (active) | 60.5% | 8.51% (active) |
| NS(=O)(=O)Oc1ccc(-c2ccc3sccc3c2)cc1 | 94.2% | 88.1% | 104% | 103% | 104% | 87.1% | 98.3% | 104% | 96.9% | 106% | 90% | 100% | 102% | 97.2% | 98.9% | 104% | 100% | 106% | – |
| Nc1c(Br)cc(Br)c2c1[nH]c(=O)c1ccccc12 | 67% | 19.5% | 22.4% | 29.1% | 82.8% | 87.4% | 58.7% | – | 78.4% | 47.8% | 54.8% | 26.2% | 76.9% | 73.1% | 83.7% | 87.9% | 100% | 74.3% | 86.5% |
| COc1cc(C2CC(c3ccc4c(c3)OCO4)=NN2c2ccccc2)cc(OC)c1OC (stereo not drawn) | 93.9% | 102% | 104% | 103% | 84.1% | 73.4% | 98.5% | 107% | 48.8% | – | 82.2% | 106% | 83.6% | 91.2% | – | 90.3% | 91.6% | 95.9% | 86.8% |
| O=C(Nc1ccc(OCc2nnc(-c3ccc(Cl)cc3)o2)c(F)c1)Nc1ccc(Cl)c(C(F)(F)F)c1 | -5.04% (active) | -4.39% (active) | 16.6% | 2.73% (active) | -19.3% (active) | -33.8% (active) | 12.8% | 9.34% (active) | 11.2% | – | – | -10.2% (active) | 22.5% | 1.05% (active) | 12.3% | -4.65% (active) | 3.31% (active) | 10.1% | -76.9% (active) |
| CC(C)(C)c1nn(-c2ccccc2)c2c1CC1(CN2Cc2ccc(Cl)cc2)C(=O)c2ccccc2C1=O | 80.8% | 81.9% | 102% | 90.7% | 54.8% | 80.3% | 70.7% | 95.8% | 81.3% | – | 83.2% | 95.3% | 89% | – | – | 76.1% | 87.1% | 86.7% | – |
| CC(=O)Nc1ccc2c(c1)C(=O)c1cccc(C(=O)O)c1-2 | 104% | 95.5% | 98.9% | 98.1% | 96.6% | 108% | – | 116% | 115% | 148% | 112% | 109% | 104% | 100% | 106% | 105% | 107% | 105% | 114% |
| Cc1ccc(C2NC(=S)N3C(c4ccc(C)cc4)NC(=S)N23)cc1 (stereo not drawn) | 38.9% | 63.1% | -45.6% (active) | 9.7% (active) | -3.05% (active) | -39.2% (active) | 32% | 18.7% | 5.27% (active) | – | 59.4% | – | 37.6% | 6.72% (active) | 13.9% | -22.5% (active) | -26.5% (active) | – | 44% |

Reference: PubChem BioAssay (NCI)
